# Laboratory results reported in the supplement of paper PMC9446081.
# About 220 (0.56%) of roughly 39,000 compounds showed activity. What follows is part of a selection rich in actives, with near analogues and random picks from the rest. Unmarked numbers belong to inactive results.
# Tested on: Escherichia coli K-12 BW25113
# Test: relative growth (OD600 normalised to plate interquartile mean) (fraction); higher = less growth inhibition, active = 0.2 or less
# Conditions: 50 µM; LB; incubation time: overnight (16-24 h)
# 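Further: Wild-type cells incubated without shaking, value is the mean of two biological replicates.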
row,Compound,relative growth
1,C[N+](C)(CCOc1ccccc1)Cc1ccccc1.O=C(O)c1cc2ccccc2c(Br)c1O,0.944
2,C[C@@H]1CN([C@@H](C)CO)C(=O)c2cccc(NC(=O)c3ccc(-c4nccs4)cc3)c2O[C@H]1CN(C)C(=O)Nc1cccc2ccccc12,0.886
3,COC(=O)NN=Cc1c[n+]([O-])c2ccccc2[n+]1[O-],0.574
4,CCC1OC(=O)C(C)C(OC2CC(C)(OC)C(O)C(C)O2)C(C)C(OC2OC(C)CC(N(C)C)C2O)C(C)(O)CC(C)C(=O)C(C)C(O)C1(C)O.CCCCCCCCCCCCCCCCCC(=O)O (stereo unspecified),0.665
5,Cc1ccc(S(=O)(=O)N(C)C[C@H]2Oc3c(NS(=O)(=O)c4cn(C)cn4)cccc3C(=O)N([C@@H](C)CO)C[C@@H]2C)cc1,0.959
6,C[C@@H]1CN([C@H](C)CO)C(=O)c2cccc(NS(=O)(=O)c3cn(C)cn3)c2O[C@@H]1CN(C)CC1CCCCC1,0.98
7,C[C@H](CO)N1C[C@H](C)[C@@H](CN(C)Cc2ccc3c(c2)OCO3)Oc2ccc(NC(=O)CCCN(C)C)cc2CC1=O,0.975
8,C[C@H]1CN([C@@H](C)CO)C(=O)c2cc(NC(=O)CCN3CCOCC3)ccc2O[C@H]1CN(C)C(=O)NC1CCCCC1,0.98
9,C[C@H]1c2cccc(O)c2C(=O)C2=C(O)[C@]3(O)C(=O)[C@@H](C(N)=O)C(=O)[C@@H](N(C)C)[C@@H]3[C@@H](O)[C@@H]21,0.0376 (active)
10,O=C(NO)c1cn(CC(=O)N2CCC3(CC2)C(=O)NCN3c2ccccc2)nn1,0.94
11,O=C(O)c1cccc(-c2ccco2)c1,1.01
12,CC[N+](C)(CC)Cc1ccccc1,0.993
13,C[C@@H]1CCCCO[C@H](CN(C)Cc2ccc3c(c2)OCO3)[C@H](C)CN([C@@H](C)CO)C(=O)c2cc(NC(=O)NC3CCCCC3)ccc2O1,1.01
14,CO[C@@H]1CN(C)C(=O)c2ccc(NC(=O)C3CCOCC3)cc2OC[C@@H](C)N(CC2CCOCC2)C[C@H]1C,1.02
15,C[C@H]1COc2c(C3(N)CC3)c(F)cc3c(=O)c(C(=O)O)cn1c23,0.0591 (active)
16,O=C(C[C@@H]1C[C@H]2c3cc(NC(=O)Nc4ccc(C(F)(F)F)cc4)ccc3O[C@H]2[C@H](CO)O1)NCc1ccc(Cl)cc1,0.984
17,C[C@H](CO)N1C[C@H](C)[C@@H](CN(C)S(=O)(=O)c2cn(C)cn2)Oc2ccc(NC(=O)Nc3ccc(F)cc3)cc2CC1=O,0.986
18,COc1cccc(OCc2ccc(Cn3nc(NC(=O)NCc4ccccc4OC)c4ccccc43)cc2)c1,1.03
19,Cc1cc(=S)oc2ccccc12,0.943
20,C[C@H]1CN([C@@H](C)CO)C(=O)Cc2cc(NS(=O)(=O)c3ccc(Cl)cc3)ccc2O[C@H]1CN(C)Cc1ccc(-c2ccccc2)cc1,0.992
21,COc1ccc([Si](C)(C)[C@@H]2[C@@H](CC(=O)N3CCC[C@H]3CO)O[C@]3(C(=O)N(Cc4cccc(N5CCCCC5=O)c4)c4ccccc43)[C@H]2C)cc1,1.02
22,CCCCCCCCCCCCCCCC[N+](C)(C)C,0.0755 (active)
23,Cc1ccc(S(=O)(=O)N(C)C[C@H]2Oc3c(NC(=O)c4ccncc4)cccc3C(=O)N([C@@H](C)CO)C[C@H]2C)cc1,1.01
24,CCOC(=O)/C(=N/O)c1csc(N)n1,0.997

row,Compound,relative growth
1,Cc1noc(C)c1NC(=O)N(C)C[C@H]1Oc2c(NC(=O)C3CC3)cccc2C(=O)N([C@H](C)CO)C[C@@H]1C,1
2,Clc1ccc2sc(Sc3ccccc3)nc2c1,0.985
3,C[C@@H]1CCCCO[C@@H](CN(C)C(=O)C2CCCCC2)[C@H](C)CN([C@@H](C)CO)C(=O)c2cc(NS(=O)(=O)c3ccccc3)ccc2O1,1.02
4,CC1CN(c2c(F)c(N)c3c(=O)c(C(=O)O)cn(C4CC4)c3c2F)CC(C)N1 (stereo unspecified),0.0495 (active)
5,C[C@H]1CCCCO[C@H](CN(C)Cc2ccncc2)[C@@H](C)CN([C@@H](C)CO)C(=O)c2cc(NC(=O)C3CCCCC3)ccc2O1,0.956
6,CCCCCCCCCCCCC[N+](C)(C)Cc1ccccc1,0.0319 (active)
7,C[C@H]1CN([C@@H](C)CO)S(=O)(=O)c2ccc(Br)cc2O[C@@H]1CN(C)C(=O)c1cccnc1,0.972
8,C[C@@H]1CN([C@@H](C)CO)C(=O)Cc2cc(NC(=O)Cc3cn(C)c4ccccc34)ccc2O[C@H]1CN(C)Cc1ccc(C(=O)Nc2ccccc2N)cc1,0.988
9,C=CC(=O)NCCc1ccncc1,1.05
10,O=C(NCCCN1CCOCC1)[C@H]1N[C@H]2c3ccc(C4=CCCCC4)c(=O)n3C[C@H]2[C@@H]1CO,0.98
11,C[C@@H]1CN([C@H](C)CO)C(=O)c2cc(NS(=O)(=O)c3ccccc3)ccc2O[C@@H](C)CCCCO[C@H]1CN(C)Cc1ccc(C(=O)O)cc1,1
12,C[C@H]1CCCCO[C@@H](CN(C)C(=O)NC2CCCCC2)[C@@H](C)CN([C@@H](C)CO)C(=O)c2cc(NC(=O)c3ccccc3)ccc2O1,1.03
13,NCc1ccccc1-n1cccn1,1
14,C[C@H](CO)N1C[C@H](C)[C@H](CN(C)Cc2ccc(-c3ccccc3)cc2)Oc2c(NC(=O)c3nc4ccccc4s3)cccc2C1=O,1.01
15,CC1=C(C(=O)O)N2C(=O)C(NC(=O)C(N)c3ccc(O)cc3)C2SC1 (stereo unspecified),0.986
16,O=C(Nc1cc(Cl)cc(Cl)c1O)c1c(O)c(Cl)cc(Cl)c1Cl,0.565
17,Cl.O=C(O)c1cn(-c2ccc(F)cc2)c2cc(N3CCNCC3)c(F)cc2c1=O,0.0456 (active)
18,CCc1cn([C@H]2C[C@@H](O)[C@@H](CO)O2)c(=O)[nH]c1=O,0.827
19,CON=C(C(=O)N[C@@H]1C(=O)N2C(C(=O)OCOC(=O)C(C)(C)C)=C(C=Cc3scnc3C)CS[C@H]12)c1csc(N)n1,0.0386 (active)
20,CCC(CC)c1ccc(O)cc1,0.994
21,Nc1ccc(OCC(=O)N2CCOCC2)cc1,1.03
22,Cc1noc(C)c1S(=O)(=O)Nc1ccc2c(c1)C(=O)N([C@H](C)CO)C[C@H](C)[C@H](CN(C)Cc1ccncc1)O2,0.999
23,C[C@H](CO)N1C[C@H](C)[C@@H](CN(C)Cc2ccc(C(=O)O)cc2)OCCCC[C@H](C)Oc2ccc(NS(=O)(=O)c3ccc(F)cc3)cc2C1=O,0.967
24,C[C@H](CO)N1C[C@H](C)[C@@H](CN(C)Cc2ccccc2)OCCCC[C@H](C)Oc2ccc(NC(=O)CCC(F)(F)F)cc2C1=O,0.999

row,Compound,relative growth
1,CN1CCN(c2c(F)cc3c(=O)c(C(=O)O)cn4c3c2SCC4)CC1,0.0436 (active)
2,CCCCCCCCCCCCCCCC(=O)OC[C@@H](NC(=O)C(Cl)Cl)[C@H](O)c1ccc([N+](=O)[O-])cc1,1.03
3,C[C@H](CO)N1C[C@H](C)[C@H](CN(C)C(=O)Nc2ccccc2)Oc2c(NC(=O)CCCCCC(=O)Nc3ccccc3N)cccc2C1=O,0.992
4,Cc1ccc(S[C@]2(C(=O)NCCN3CCOCC3)CC(=O)N(C(C)C)[C@@H]2c2ccc(CO)cc2)cc1,1
5,CO[C@H]1/C=C\O[C@@]2(C)Oc3c(C)c(O)c4c(O)c(c(/C=N/N=C/N5CCCCC5)c(O)c4c3C2=O)NC(=O)/C(C)=C\C=C/[C@H](C)[C@H](O)[C@@H](C)[C@@H](O)[C@@H](C)[C@H](OC(C)=O)[C@@H]1C,0.65
6,CC(C)(C)CC(C)(C)c1ccc(OCCOCC[N+](C)(C)Cc2ccccc2)cc1.[Cl-],0.0469 (active)
7,CC1=C(C(=O)O)N2C(=O)[C@@H](NC(=O)[C@@H](N)c3ccccc3)[C@H]2SC1,0.998
8,CN[C@@H]1[C@H](O[C@H]2[C@H](O[C@@H]3[C@@H](O)[C@H](O)[C@@H](NC(=N)N)[C@H](O)[C@H]3NC(=N)N)O[C@@H](C)[C@]2(O)C=O)O[C@@H](CO)[C@H](O)[C@H]1O,0.972
9,Cl.N=C(N)n1cccn1,0.042 (active)
10,C[C@@H]1CN([C@@H](C)CO)C(=O)c2cc(-c3ccc(C(=O)N(C)C)cc3)cnc2O[C@H]1CN(C)C(=O)c1cccnc1,1.03
11,CCN1CCN(C(=O)NC(C(=O)NC2C(=O)N3C2SC(C)(C)C3C(=O)[O-])c2ccccc2)C(=O)C1=O.[Na+] (stereo unspecified),0.0465 (active)
12,C[C@H]1CN([C@@H](C)CO)C(=O)c2cc(NS(=O)(=O)c3cccs3)ccc2O[C@@H]1CN(C)Cc1ccc(Cl)c(Cl)c1,0.995
13,CCOC(=O)c1c[nH]c(CC(C)=O)nc1=O,0.999
14,CN(C)c1ccc(O)c2c1CC1CC3C(N(C)C)C(O)=C(C(N)=O)C(=O)C3(O)C(O)=C1C2=O.Cl (stereo unspecified),0.0626 (active)
15,C[C@@H]1CN([C@@H](C)CO)S(=O)(=O)c2ccc(Br)cc2O[C@@H]1CN(C)S(=O)(=O)c1ccc(F)cc1,1.04
16,CCn1cc(C(=O)O)c(=O)c2cc(F)c(N3CCNCC3)nc21,0.049 (active)
17,C[C@@H](O)c1cccc(C(F)(F)F)c1,0.986
18,O=[N+]([O-])c1ccc(O)c2ncccc12,0.0542 (active)
19,Cn1c(=O)cnn(CCCCN2CCN(c3ncccn3)CC2)c1=O,0.987
20,C[C@H](CO)N1C[C@H](C)[C@@H](CN(C)Cc2ccc3c(c2)OCO3)Oc2ccc(NC(=O)c3ccncc3)cc2CC1=O,1.01
21,C[C@@H]1CCCCO[C@H](CN(C)Cc2ccccc2)[C@H](C)CN([C@@H](C)CO)C(=O)c2cc(NS(=O)(=O)c3cccs3)ccc2O1,0.975
22,CO[C@@H]1CN(C)C(=O)c2cc(NS(=O)(=O)CC(F)(F)F)ccc2OC[C@@H](C)N(C(=O)c2ccc3c(c2)OCO3)C[C@H]1C,0.937
23,C[C@H](CO)N1C[C@H](C)[C@H](CN(C)Cc2ccc3c(c2)OCO3)OCCCC[C@H](C)Oc2ccc(NS(=O)(=O)c3ccc(F)cc3)cc2C1=O,0.995
